Most compounds without a hit are left out; they make up all but 3.8% or so of the library.
PrP 5UTR inh = suppresses PrP 5' UTR mRNA reporter expression. inhibition, % (test concentration not listed). cell-based PrP 5' UTR mRNA reporter, plate reader. 0.35% of 340,000 active; in the data active means inhibition above about 52%
PrPC TRFRET = inhibitors of human cell surface prion protein PrPC. P04156. inhibition, % at 13.8 µM. TR-FRET read-out. 0.43% of 370,000 active; in the data active means inhibition above about 24%
Mtb hypoxia inh = Mtb hypoxia fluorescent reporter inhibition; M. tuberculosis hypoxia-regulated fluorescent reporter, fluorescence; fluorescence inhibition, % (test concentration not listed); 0.1% of 300,000 active; in the data active means fluorescence inhibition mostly above about 23%, no sharp cut-off; inactive means mostly below about 17%
Y pestis TopoI = Y. pestis Topo-I inhibition via cleavage products. Y. pestis Topo-I cleavage product accumulation, plate reader. activity, % at 10 µM. 0.064% of 360,000 active; in the data active means activity above about 50%, passing the limit was not always enough
GDH-TPI inh = inhibits GDH-TPI coupling enzymes, artifact for Mtb FBA screen. 1.2% of 360,000 active. GDH-TPI coupled enzyme counterscreen, NADH absorbance. inhibition, % at 4.8 µM. AID 588335; in the data active means inhibition above about 30%
FBA Mtb inh = inhibits M. tuberculosis FBA enzyme | P9WQA3 | purified M. tuberculosis FBA, fluorescence read-out | inhibition, % at 1 µM | 2.3% of 360,000 active | AID 588726; in the data active means inhibition above about 27%
Target sequence (P9WQA3 whole entry, looked up): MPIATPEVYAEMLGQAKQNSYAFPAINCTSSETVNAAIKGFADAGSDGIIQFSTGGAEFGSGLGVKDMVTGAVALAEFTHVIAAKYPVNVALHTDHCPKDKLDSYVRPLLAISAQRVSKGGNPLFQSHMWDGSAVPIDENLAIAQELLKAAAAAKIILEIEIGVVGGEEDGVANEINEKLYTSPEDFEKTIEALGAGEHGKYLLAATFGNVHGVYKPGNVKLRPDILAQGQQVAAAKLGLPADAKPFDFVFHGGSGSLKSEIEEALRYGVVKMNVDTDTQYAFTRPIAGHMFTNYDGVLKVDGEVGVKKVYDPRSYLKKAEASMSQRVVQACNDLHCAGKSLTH
PrPC TRFRET cf = confirmation of inhibitors of cell surface human prion protein. shares compounds with PrPC TRFRET. cell surface PrPC level, TR-FRET. inhibition, % at 13.8 µM. 65% of 1,500 active. AID 743200; in the data active means inhibition above about 25%
LD9 cytotox = counter-screen for PrPc inhibitors: cytotoxicity in LD9 cells; shares compounds with PrPC TRFRET; luminescence viability; inhibition, % at 13.8 µM; 29% of 1,500 active; in the data active means inhibition above about 9.5%
A number is an active result; - = inactive; . = no result shown.

SMILES	PrP 5UTR inh	PrPC TRFRET	Mtb hypoxia inh	Y pestis TopoI	GDH-TPI inh	FBA Mtb inh	PrPC TRFRET cf	LD9 cytotox
COc1ccc(C(=O)Nc2nc3c(s2)CCCC3)cc1S(=O)(=O)N1CCCc2ccccc21	-	28	-	-	-	-	-	-
COc1ccc(C2CC(=O)C=C(c3ccc(Cl)c(F)c3)C2)cc1 (stereo unspecified)	.	.	-	.	.	.	.	.
Cc1ccc(S(=O)(=O)Nc2cccc3cccnc23)cc1	-	39	.	-	-	-	72	82
CCc1nc(SCC(=O)NNC(=O)C2CCCCC2)c2ccccc2n1	-	60	-	-	-	-	114	-
COc1ccc(C2C3C(=O)N(C(C)(C)C)C(=O)C3[C@]3(Cc4ccccc4)C(=O)N(c4ccc(C)cc4)C(=O)N23)cc1 (stereo partly specified)	.	.	-	.	.	.	.	.
NCCCNc1nc(N)c([N+](=O)[O-])c(NC2CCCCC2)n1	-	66	.	-	-	-	79	25
O=C(/C=C/c1ccccc1)C1C(=O)c2ccccc2C1=O	-	-	-	-	-	-	.	.
CC(C)N1CCc2c(sc(NC(=O)c3ccc([N+](=O)[O-])o3)c2C(N)=O)C1	95.4	48.6	.	-	-	-	62.5	54.3
NC(=O)CSc1nc2sc3c(c2c2ncnn12)CCCC3	-	47	.	-	-	-	47	-
CC(=NNS(=O)(=O)c1ccc(Br)cc1)c1c[nH]c2ccccc12	.	.	-	.	.	.	.	.
COCCNC(=O)Cn1nc(C(F)(F)F)cc1C	-	-	-	-	-	-	.	.
COc1cc(C=NNC(=O)c2ccccc2NS(=O)(=O)c2cccs2)ccc1O	.	.	-	.	.	.	.	.
COc1ccccc1-c1nc(C#N)c(N2CC(C)CC(C)C2)o1 (stereo unspecified)	-	-	-	-	-	-	.	.
CCC(Sc1ccc2nnc(-c3ccc(F)cc3)n2n1)C(=O)O (stereo unspecified)	-	38	-	-	-	-	58	-
CCCCCCCCCCCCCCCC[N+](C)(C)CC	-	26	-	-	-	-	36	14
COc1cccc(CNc2nc3cc(-c4cccc(Cl)c4)sc3c(=O)n2C)c1	.	-	.	-	-	-	.	.
Cc1csc(NC(=O)c2sc3nc(-c4cccs4)ccc3c2N)n1	.	.	-	.	.	.	.	.
COc1ccc(C(C)=NN=C(N)N)c(OC)c1	.	.	-	.	.	.	.	.
CCCCOc1ccc(Br)cc1CSC(=N)N	-	24.7	-	-	-	-	-	20.9
CCCCCN1C(=O)c2cc(OC)ccc2[C@@]2(C(=O)OCC)Cc3cc(Cl)ccc3[C@@H]12	.	33.4	.	.	.	.	46.6	98.8
CN=C(Nc1cccc(Cl)c1)SC1CC(=O)N(c2ccc(OC)cc2)C1=O (stereo unspecified)	-	29.5	-	-	-	-	-	-
CC(=NNC(=O)c1ccccc1NC(=O)c1ccc(Cl)cc1)c1ccncc1	.	.	-	.	.	.	.	.
CSc1ccc(/C=C(/NC(=O)c2ccco2)C(=O)N2CCCCCC2)cc1	-	-	-	-	-	-	.	.
CCOC(=O)C1C2COc3ccc(Cl)cc3C2N2C(=O)CN(Cc3ccco3)C(=O)[C@@]12C (stereo partly specified)	.	.	-	.	.	.	.	.
CCOC(=O)N1CCN(S(=O)(=O)c2ccc(C(=O)NNc3nc4c(C)cc(C)cc4s3)cc2)CC1	.	25.4	-	-	-	-	24.9	-
SMILES	PrP 5UTR inh	PrPC TRFRET	Mtb hypoxia inh	Y pestis TopoI	GDH-TPI inh	FBA Mtb inh	PrPC TRFRET cf	LD9 cytotox
CNC(=O)COc1ccccc1C(=O)Nc1ccc2c(c1)oc1ccccc12	-	31	-	-	-	-	32	-
CCC(NC(=O)Nc1nnc(C(F)(F)F)s1)(C(F)(F)F)C(F)(F)F	-	58	.	-	-	-	74	54
N#Cc1cc(-c2ccccc2)oc1N=Cc1ccccc1O	.	.	-	.	.	.	.	.
CCOC(=O)[C@]12Cc3cc(OC)ccc3[C@H]1N(C1CCCCC1)C(=O)c1ccccc12	.	26.4	.	.	.	.	41.6	95.1
COc1cccc2c3c(c(C)nc12)CCN3c1ccccc1	-	-	-	-	-	-	.	.
CN(C)c1ccc(-n2cccc2C=Nn2cnnc2)cc1	.	.	-	.	.	.	.	.
O=C(CO)NN=Cc1c2ccccc2cc2ccccc12	.	.	-	.	.	.	.	.
C=CCNc1nc2ccccc2nc1NS(=O)(=O)c1cccs1	-	-	-	-	-	-	.	.

Screening results: PubChem BioAssay, several laboratories
